Out of some 310,000 compounds screened, about 11,000 (3.5%) were called active. Roughly 8% stayed inconclusive and do not appear here. No cut-off for these calls is given here. Only a selection was taken, and actives are over-represented in it overall.
target: Nuclear receptor ROR-gamma (Mus musculus) (UniProt P51450); experiment: VP16 counterscreen qHTS for inhibitors of ROR gamma transcriptional activity.; assay type: functional
Sequence (P51450 whole entry): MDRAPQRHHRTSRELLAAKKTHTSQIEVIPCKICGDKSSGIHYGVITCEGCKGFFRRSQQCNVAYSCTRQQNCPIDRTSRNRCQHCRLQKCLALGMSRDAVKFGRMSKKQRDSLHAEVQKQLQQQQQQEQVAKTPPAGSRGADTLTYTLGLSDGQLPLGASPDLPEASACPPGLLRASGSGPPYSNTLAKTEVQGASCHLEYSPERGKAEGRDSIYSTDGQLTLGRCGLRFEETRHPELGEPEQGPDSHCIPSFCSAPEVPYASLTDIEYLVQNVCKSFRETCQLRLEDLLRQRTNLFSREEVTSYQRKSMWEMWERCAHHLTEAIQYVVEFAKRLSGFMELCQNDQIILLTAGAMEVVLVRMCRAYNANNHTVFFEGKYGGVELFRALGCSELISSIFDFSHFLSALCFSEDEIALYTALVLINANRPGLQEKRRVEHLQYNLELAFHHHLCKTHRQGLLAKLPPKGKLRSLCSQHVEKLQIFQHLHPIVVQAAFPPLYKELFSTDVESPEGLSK

Which Potency does the source give for `Cl[Te]1(Cl)OCCO1` here?
The Potency was 3.55 µM (active).

How did the Potency turn out when `CNc1ccc2oc(C[C@@H]3OC4(CC[C@@H]3C)O[C@H](C(C)C(=O)c3ccc[nH]3)[C@H](C)C[C@H]4C)nc2c1C(=O)O` (some centres not stated) was run?
Its Potency is 631 µM (active).

Reference: ChEMBL document CHEMBL1201862, “PubChem BioAssay data set” (2004)
